Experimental data from PubChem BioAssay (Tox21).
Records with an inconclusive call do not appear. A number with no mark means an inactive call. Calls of active or inactive are those of the source. Calls come from the whole dose curve; as a rule, active = well fitted curve in the direction sought with a large enough effect in the repeat runs; inconclusive = weak or mixed curves; inactive = no such curve, though single readings can be large; an effect the other way counts as inactive or inconclusive.

Assay: qHTS RealTime-Glo MT Cell Viability Assay in HEK293 cells - 40 hour (AID 1224874); note: nearly all actives have a fitted effect of over 50% in size
Details: RealTime-Glo luminescence; max response: stronger effect = lower value
Method in brief: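 600 HEK293 cells per well, dispensed already mixed with RealTime-Glo MT reagents. Compound dosing came 5 h later. The same wells were read for luminescence at 0, 8, 16, 24, 32 and 40 h of exposure at 37 C.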
% is set by controls: 0 for no effect and ±100 for the full control effect; potency is the fitted concentration of half-maximal effect.

| Structure (SMILES) | Potency | max response [%] |
| --- | --- | --- |
| O=C(Nc1ccccc1)c1cc(Cl)ccc1O | 21.9 µM (active) |  |
| Cc1ccc(N=Nc2c(O)ccc3ccccc23)c(C)c1 |  | -8.3 |
| C/C=C/C(=O)OCC(C)C |  | 5.85 |
| CN1CCN(CCCN2c3ccccc3Sc3ccc(C(F)(F)F)cc32)CC1 | 23.9 µM (active) |  |
| CC(C)(C)c1cc(CCC(=O)OCCSCCOC(=O)CCc2cc(C(C)(C)C)c(O)c(C(C)(C)C)c2)cc(C(C)(C)C)c1O |  | 2.76 |
| C=Cc1ccncc1 |  | -1.15 |
| CCCCCN=C(N)N/N=C/c1c[nH]c2ccc(OC)cc12 | 4.25 µM (active) |  |
| O=C1CCCCCCCCCCCCCC1 |  | -11.7 |
| CCN(CC)c1ccc(N=Nc2ccccc2)cc1 | 54.9 µM (active) |  |
| O=C1CCC/C=C\CCCCCCCCCC1 |  | -5.39 |
| Brc1cc(Br)cc(Br)c1 |  | 0.239 |
| N#Cc1ccc(C/C(=N/NC(=O)Nc2ccc(OC(F)(F)F)cc2)c2cccc(C(F)(F)F)c2)cc1 |  | -2.78 |
| CSc1nnc(C(C)(C)C)c(=O)[nH]1 |  | 1.65 |
| CCOC(=O)OC(=O)OCC |  | 18.5 |
| CCCCCCCCCC[N+](C)(CCCCCCCCCC)CCC[Si](OC)(OC)OC | 27.5 µM (active) |  |
| c1ccc2c(c1)-c1ccc3ccc4cccc5cc-2c1c3c45 |  | 8.42 |
| O=C(CCCCCCCCc1cccnc1)N1CCC(C=C(c2ccccc2)c2ccccc2)CC1 | 21.9 µM (active) |  |
| CCN(CC)c1ccc(C=O)c(O)c1 |  | -15 |
| COc1cc(/C=C/C(=O)CC(=O)/C=C/c2ccc(O)c(OC)c2)ccc1O | 22 µM (active) |  |

| Structure (SMILES) | Potency | max response [%] |
| --- | --- | --- |
| CC(C=O)c1ccccc1 (stereo unspecified) |  | -16.6 |
| C=CC(=O)O[C@H]1C[C@@H]2CC[C@@]1(C)C2(C)C |  | 3.56 |
| CCC1(C)C(=O)N(Cl)C(=O)N1Cl (stereo unspecified) |  | 2.78 |
| CN[C@H]1CC[C@@H](c2ccc(Cl)c(Cl)c2)c2ccc(S(N)(=O)=O)cc21 | 19.5 µM (active) |  |
| CC/C=C(\C)C=O |  | 4.52 |
| O=C(Nc1ccc([N+](=O)[O-])cc1)Nc1ccc([N+](=O)[O-])cc1 (tested in a mixture with another compound) | 4.77 µM (active) |  |
| O=C(NCc1ncc(C(F)(F)F)cc1Cl)c1c(Cl)cccc1Cl | 19.5 µM (active) |  |
| CCCCCCCCCCCCS(=O)(=O)Cl |  | 12.1 |
| Cc1cccc2c1ccc1ccccc12 |  | -16.2 |
| CC(=O)CC(N)=O |  | 14.8 |
| CCc1cccc(C)c1N(C(=O)C(=O)O)C(C)COC (stereo unspecified) |  | 10.9 |
| CCC(=O)OC/C=C(\C)CCC=C(C)C |  | -0.115 |
| CCCCC/C=C\C=C\C(=O)OCC | 57.2 µM (active) |  |
| CCCC(C)C=O (stereo unspecified) |  | 0.0424 |
| CC(O)(c1ccc(Cl)cc1)c1ccc(Cl)cc1 | 24.5 µM (active) |  |
| C=Cc1ccc(O)c(OC)c1 |  | 2.13 |
| Cc1cc(Br)ccc1NC(=O)CCl | 19.5 µM (active) |  |
| CC(=O)[C@]1(O)Cc2c(O)c3c(c(O)c2[C@@H](O[C@H]2C[C@H](N)[C@H](O)[C@H](C)O2)C1)C(=O)c1ccccc1C3=O | 0.0601 µM (active) |  |
| c1ccc2cc3c4ccccc4c4ccccc4c3cc2c1 |  | -2.98 |

Assay: A CellTox Green Cytotoxicity Assay to monitor cytotoxicity in HEK293 cells - 24 hour (AID 1224875); note: nearly all actives have a fitted effect of over 45% in size
Details: CellTox Green fluorescence; series mostly up to 76.8 µM
Method in brief: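 Dead-cell fluorescence measured kinetically: asymmetric cyanine dye, HEK293, 600 cells/well, 5 h settle, 23 nL cpd/DMSO, 37 C, reads 0–40 h every 8 h.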

| Structure (SMILES) | Potency | activity change |
| --- | --- | --- |
| O=C(Nc1ccccc1)c1cc(Cl)ccc1O | inactive |  |
| Cc1ccc(N=Nc2c(O)ccc3ccccc23)c(C)c1 | inactive |  |
| C/C=C/C(=O)OCC(C)C | inactive |  |
| CN1CCN(CCCN2c3ccccc3Sc3ccc(C(F)(F)F)cc32)CC1 | 23.9 µM (active) |  |
| CC(C)(C)c1cc(CCC(=O)OCCSCCOC(=O)CCc2cc(C(C)(C)C)c(O)c(C(C)(C)C)c2)cc(C(C)(C)C)c1O | inactive |  |
| C=Cc1ccncc1 | inactive |  |
| CCCCCN=C(N)N/N=C/c1c[nH]c2ccc(OC)cc12 | 6.74 µM (active) |  |
| O=C1CCCCCCCCCCCCCC1 | 43.6 µM (active) |  |
| CCN(CC)c1ccc(N=Nc2ccccc2)cc1 | inactive |  |
| O=C1CCC/C=C\CCCCCCCCCC1 | inactive |  |
| Brc1cc(Br)cc(Br)c1 | inactive |  |
| N#Cc1ccc(C/C(=N/NC(=O)Nc2ccc(OC(F)(F)F)cc2)c2cccc(C(F)(F)F)c2)cc1 | inactive |  |
| CSc1nnc(C(C)(C)C)c(=O)[nH]1 | inactive |  |
| CCOC(=O)OC(=O)OCC | inactive |  |
| CCCCCCCCCC[N+](C)(CCCCCCCCCC)CCC[Si](OC)(OC)OC | 38.9 µM (active) |  |
| c1ccc2c(c1)-c1ccc3ccc4cccc5cc-2c1c3c45 | inactive |  |
| O=C(CCCCCCCCc1cccnc1)N1CCC(C=C(c2ccccc2)c2ccccc2)CC1 | inactive |  |
| CCN(CC)c1ccc(C=O)c(O)c1 | inactive |  |
| COc1cc(/C=C/C(=O)CC(=O)/C=C/c2ccc(O)c(OC)c2)ccc1O | 43.9 µM (active) |  |

| Structure (SMILES) | Potency | activity change |
| --- | --- | --- |
| CC(C=O)c1ccccc1 (stereo unspecified) | inactive |  |
| C=CC(=O)O[C@H]1C[C@@H]2CC[C@@]1(C)C2(C)C | inactive |  |
| CCC1(C)C(=O)N(Cl)C(=O)N1Cl (stereo unspecified) | inactive |  |
| CN[C@H]1CC[C@@H](c2ccc(Cl)c(Cl)c2)c2ccc(S(N)(=O)=O)cc21 | 21.9 µM (active) |  |
| CC/C=C(\C)C=O | inactive |  |
| O=C(Nc1ccc([N+](=O)[O-])cc1)Nc1ccc([N+](=O)[O-])cc1 (tested in a mixture with another compound) | inactive |  |
| O=C(NCc1ncc(C(F)(F)F)cc1Cl)c1c(Cl)cccc1Cl | inactive |  |
| CCCCCCCCCCCCS(=O)(=O)Cl |  | -0.292% [at 15.8 µM, stronger effect = higher value] |
| Cc1cccc2c1ccc1ccccc12 | inactive |  |
| CC(=O)CC(N)=O | inactive |  |
| CCc1cccc(C)c1N(C(=O)C(=O)O)C(C)COC (stereo unspecified) | inactive |  |
| CCC(=O)OC/C=C(\C)CCC=C(C)C | inactive |  |
| CCCCC/C=C\C=C\C(=O)OCC | inactive |  |
| CCCC(C)C=O (stereo unspecified) | inactive |  |
| CC(O)(c1ccc(Cl)cc1)c1ccc(Cl)cc1 | 49 µM (active) |  |
| C=Cc1ccc(O)c(OC)c1 | inactive |  |
| Cc1cc(Br)ccc1NC(=O)CCl | inactive |  |
| CC(=O)[C@]1(O)Cc2c(O)c3c(c(O)c2[C@@H](O[C@H]2C[C@H](N)[C@H](O)[C@H](C)O2)C1)C(=O)c1ccccc1C3=O | inactive |  |
| c1ccc2cc3c4ccccc4c4ccccc4c3cc2c1 | inactive |  |
